In all, about 18,000 sequences were measured (“log2 normalized intensity”: median about 0.36, highest 2% from about 7.3 on). This is one part of a sample in which the highest values are shown more often than they occur.

The target in the test is T1, HNF4alpha8 (COS-7 nuclear extract) (Homo sapiens, UniProt P41235-5 1-452).
T1 sequence: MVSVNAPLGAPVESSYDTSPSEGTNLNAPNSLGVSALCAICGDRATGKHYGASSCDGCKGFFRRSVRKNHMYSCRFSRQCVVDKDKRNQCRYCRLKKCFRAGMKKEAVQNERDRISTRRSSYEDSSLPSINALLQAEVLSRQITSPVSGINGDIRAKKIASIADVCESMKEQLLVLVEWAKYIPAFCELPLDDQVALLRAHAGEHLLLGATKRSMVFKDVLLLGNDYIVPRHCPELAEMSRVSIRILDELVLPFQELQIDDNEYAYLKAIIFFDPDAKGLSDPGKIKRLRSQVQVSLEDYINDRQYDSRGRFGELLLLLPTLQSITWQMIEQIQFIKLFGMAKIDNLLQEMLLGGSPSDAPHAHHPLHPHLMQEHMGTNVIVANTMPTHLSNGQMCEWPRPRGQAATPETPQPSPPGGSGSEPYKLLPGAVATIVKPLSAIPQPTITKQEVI
Nature of the test: protein-binding microarray; COS-7 nuclear extract on double-stranded Agilent 4x180k PBM; binding buffer, salt, pH and temperature not given in the material; high values mean tight binding. Particulars: chain copies: 2; label: 3' end of strand 1 on the slide; dsDNA, one strand shown. An outline of the steps:
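Using CaPO4, COS-7 cells were transiently transfected with a human HNF4α isoform expression vector, and their nuclear extracts were applied to a custom Agilent SurePrint G3 4x180k double-stranded oligonucleotide array (~60 nt; ~44,000 test sequences in quadruplicate). Bound HNF4α was imaged at 2-µm resolution with an Agilent G2565CA scanner. Agilent software supplied the background-corrected, normalized gProcessedSignal that serves as the binding signal.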
Turning to “ATGTGTTTGCATGACTCATAAAGAACAGTTGCCTAGGGAGATTAGAGTATCGGTCGA”, the binding signal came out at 0.739 log2 normalized intensity.
“CCCTGACCAAGGGTCATGCTGGTCTCCTTGGCCTAGGGAGATTAGAGTATCGGTCGA”: the binding signal is 2.46 log2 normalized intensity.
With “CCTCGAGGCAACCTTTGACCTGGTACTATGGCCTAGGGAGATTAGAGTATCGGTCGA”, the binding signal is 6.8 log2 normalized intensity.
Regarding “GACCTTTATATGTCCACCTTATCTAATGCCGCCTAGGGAGATTAGAGTATCGGTCGA”, the binding signal is 2.22 log2 normalized intensity.
On to “CGCCGGGCGCCGCTCTGAGTGACCTTTCACGCCTAGGGAGATTAGAGTATCGGTCGA”, for which the binding signal is 5.71 log2 normalized intensity.
The value for “TTTGAAAGAAAGAGACCTTTACCCTGACCTGCCTAGGGAGATTAGAGTATCGGTCGA” was 4.47 log2 normalized intensity.
As for “CGACCTCCCCGTCACCCTCCCCGCCACCCCGCCTAGGGAGATTAGAGTATCGGTCGA”, the binding signal worked out at 7.01 log2 normalized intensity.
On to “GCGCATCGGGCGCCAGCGCCCCCGTGTGGCGCCTAGGGAGATTAGAGTATCGGTCGA”, for which the binding signal came out at 1.2 log2 normalized intensity.
Take “TTCCCTACCCCCTGGGAGTAACCTGCTTGTGCCTAGGGAGATTAGAGTATCGGTCGA”: the binding signal is 2.25 log2 normalized intensity.
As for “CTTCTTTGAAAGTTTGGTGGACTTTGGCCGGCCTAGGGAGATTAGAGTATCGGTCGA”, the binding signal was 10.1 log2 normalized intensity.
As to “GCATGGAATGACTTTGGGGAAATGACCTTTGCCTAGGGAGATTAGAGTATCGGTCGA”, the binding signal is 7.96 log2 normalized intensity.
Consider “ATCTTATCAGCAAGGGCATTTGCGTAGGCTGCCTAGGGAGATTAGAGTATCGGTCGA”, for which the binding signal amounted to -0.794 log2 normalized intensity.
For the sequence “GCGTAGCCCAAAGGTCAGTCTGCAGCTAATGCCTAGGGAGATTAGAGTATCGGTCGA”, the binding signal came out at 3.36 log2 normalized intensity.
In the case of “TGTTTGCACTGAGGAATGGAAGGACCTTGGGCCTAGGGAGATTAGAGTATCGGTCGA”, the binding signal was determined as 2.07 log2 normalized intensity.
On to “CCTTGATGTGTATTTGTAGCTTCAAACCAGGCCTAGGGAGATTAGAGTATCGGTCGA”, for which the binding signal was 1.52 log2 normalized intensity.
Take “TACAGGCGTGAGCCACCGCGCCCCGCCCCCGCCTAGGGAGATTAGAGTATCGGTCGA”: the binding signal is 6.17 log2 normalized intensity.
Consider “GGCTAGACTTTAACCCCCTTGTCTTCCTCAGCCTAGGGAGATTAGAGTATCGGTCGA”, for which the binding signal was 4.16 log2 normalized intensity.
With “TGGTGCTATCTTTGCTCACTGTAACCTTTGGCCTAGGGAGATTAGAGTATCGGTCGA”, the binding signal came to 4.34 log2 normalized intensity.
“CTGAATCTCCCAGTGCTTTGATCTTCAACTGCCTAGGGAGATTAGAGTATCGGTCGA”: the binding signal turned out to be 0.419 log2 normalized intensity.
“TGTCAGGAACAACTTCGGGAATCTGACCTTGCCTAGGGAGATTAGAGTATCGGTCGA”: the binding signal came out at 4.3 log2 normalized intensity.
For “ACTGCCATTGATAATTCAGTTTCATTGCACGCCTAGGGAGATTAGAGTATCGGTCGA”, the binding signal came to -0.131 log2 normalized intensity.
With “GTGACTCTAGGAACCTTTCTCCATACCTCTGCCTAGGGAGATTAGAGTATCGGTCGA”, the binding signal is -0.874 log2 normalized intensity.
The value for “GTTGACCTTTAGTCTCTAGCCCCGCCCAGAGCCTAGGGAGATTAGAGTATCGGTCGA” was 5.33 log2 normalized intensity.
Turning to “TGACCTTTGCTCCAGTTCCCAATAATTTCCGCCTAGGGAGATTAGAGTATCGGTCGA”, the binding signal worked out at 5.13 log2 normalized intensity.
On to “GACTGTCTTAGGAAAGAACAGGTCAAAGGTGCCTAGGGAGATTAGAGTATCGGTCGA”, for which the binding signal was 5.06 log2 normalized intensity.
Next, “TCCATCATTTTTCTCTCTTGGACTCTTGGAGCCTAGGGAGATTAGAGTATCGGTCGA”: 4.92 log2 normalized intensity; “GAACAAAGGTTGGTGTGAACCAGGGTTAAGGCCTAGGGAGATTAGAGTATCGGTCGA”: 1.59 log2 normalized intensity.
As to “GTGCAAAGGCCTTAAAGTGTAAATATTTGAGCCTAGGGAGATTAGAGTATCGGTCGA”, the binding signal worked out at 0.546 log2 normalized intensity.
On to “ATTCTCACCACTAGGAAACTGACCTTTGCTGCCTAGGGAGATTAGAGTATCGGTCGA”, for which the binding signal turned out to be 6.07 log2 normalized intensity.
For “AAGCTCTGGAGTCCAAAGGTCAGCAAGCCTGCCTAGGGAGATTAGAGTATCGGTCGA”, the binding signal was 8.14 log2 normalized intensity.
As to “AGTAACCTGACCCCCAGTGGAATGTGCCCTGCCTAGGGAGATTAGAGTATCGGTCGA”, the binding signal was 4.61 log2 normalized intensity.
As to “GCGGCATTCCTGTCAAAATCTGATCTTTCCGCCTAGGGAGATTAGAGTATCGGTCGA”, the binding signal was 1.47 log2 normalized intensity.
For “ACTGCTCCAGTGGACATTGGCCCTTTGACCGCCTAGGGAGATTAGAGTATCGGTCGA”, the binding signal was found to be 6.76 log2 normalized intensity.
As to “GGCTCCCTGGGGTTAAAATGTTTACTGAAGGCCTAGGGAGATTAGAGTATCGGTCGA”, the binding signal turned out to be 0.937 log2 normalized intensity.
For the sequence “AAAGGCCTTTGAAGCTTGAAGGAGTATATGGCCTAGGGAGATTAGAGTATCGGTCGA”, the binding signal is 0.256 log2 normalized intensity.
As for “CCTCCATTAACTAACCTTTGAACCAGATGGGCCTAGGGAGATTAGAGTATCGGTCGA”, the binding signal is 5.69 log2 normalized intensity.
On to “GAGGGTGGGTTCAAAGGTCAGAAAAAGCTGGCCTAGGGAGATTAGAGTATCGGTCGA”, for which the binding signal came to 7.27 log2 normalized intensity.
Next, “TTTGGCCCCCAGAGCCCCGTGTCTCCCTACGCCTAGGGAGATTAGAGTATCGGTCGA”: 4.89 log2 normalized intensity; “AACAAAGGTCGGTGGTATGTGTGTGCTTTAGCCTAGGGAGATTAGAGTATCGGTCGA”: 2.2 log2 normalized intensity; “AGTGACCCTGTCTCTCAGTCTCTGTGGGAGGCCTAGGGAGATTAGAGTATCGGTCGA”: 1.23 log2 normalized intensity.
As for “CCCCCGGCTCTACGCAAGTGGTACCTCCCGGCCTAGGGAGATTAGAGTATCGGTCGA”, the binding signal was determined as 2.76 log2 normalized intensity.
Take “AATTGACCTTTGATCACTCATGGGCAAGATGCCTAGGGAGATTAGAGTATCGGTCGA”: the binding signal turned out to be 6.41 log2 normalized intensity.
For the sequence “ACCAGCAATTTTCAGGGTTAAAAGTTCTGCGCCTAGGGAGATTAGAGTATCGGTCGA”, the binding signal was 1.05 log2 normalized intensity.
